Test systems include RPMI-8226 leukemia; OVCAR-8 ovarian; OVCAR-5 ovarian; OVCAR-4 ovarian; SK-OV-3 ovarian; OVCAR-3 ovarian; HS 578T breast; NCI/ADR-RES ovarian; T-47D breast; BT-549 breast; MDA-MB-435 melanoma; SW-620 colon; MCF7 breast; HCT-116 colon; HCC-2998 colon; KM12 colon; IGROV1 ovarian.
What all share (experiment): NCI-60 one-dose screen, 48 h (100 = growth as untreated, 0 = no growth, -100 = all killed)
Holding throughout (conditions): 10 µM unless noted

Our source for the growth values is PubChem BioAssay (NCI).

The panel holds about 83,000 compounds, 20% with a hit somewhere; the sample as a whole holds those more often.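 Treatment: one concentration, 48 hours, 96-well format. Scoring: percent growth, with anything below 10 considered active.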 Values without a mark were called inactive. Active and inactive are the calls of the source.

`C=CC(=O)N[C@H](/C=C/C(=O)OCC)Cc1ccc(-c2cc(Cl)cc(Cl)c2)cc1`: the growth is 73.8% in the test with RPMI-8226 leukemia; 76.6% in the test on OVCAR-8 ovarian; 95.5% with OVCAR-5 ovarian; 83.6% in the test with OVCAR-4 ovarian; 94.6% in the test with SK-OV-3 ovarian; 89.5% with OVCAR-3 ovarian. Also, the growth in the test on HS 578T breast is 94.8%; in the test with NCI/ADR-RES ovarian, 81.8%; with T-47D breast it was 57.7%; with BT-549 breast it was 84.6%; in the test on MDA-MB-435 melanoma, 96.1%; in the test on SW-620 colon, 91.7%. Moreover, the growth was 82.8% with MCF7 breast, 72.1% in the test on HCT-116 colon, 94.6% in the test on HCC-2998 colon and 89.8% in the test with KM12 colon.

Take `O=C(/C=C/c1ccccc1)n1c(-c2ccc(Cl)cc2)nc2ccccc21`: the growth was -31.1% (active) in the test with RPMI-8226 leukemia; -31.3% (active) in the test with OVCAR-8 ovarian; -48.1% (active) in the test with OVCAR-5 ovarian; 30% with OVCAR-4 ovarian; 24% in the test on SK-OV-3 ovarian; -57.2% (active) with OVCAR-3 ovarian. In addition, the growth was 20% with HS 578T breast; 10.8% in the test on NCI/ADR-RES ovarian; -4.25% (active) in the test on T-47D breast; -50.5% (active) with BT-549 breast; -44.3% (active) in the test on MDA-MB-435 melanoma; -55.1% (active) with SW-620 colon. The growth in the test with MCF7 breast is 10.3%; with HCT-116 colon it was -71.5% (active); with HCC-2998 colon, 5.08% (active); in the test on KM12 colon, -62.9% (active).

Take `COc1ccc(C(=O)N2CCN(C(=O)c3cc(OC)c(OC)c(OC)c3)CC2)cc1OCCCCOc1cc2c(cc1OC)C(=O)N1CCC[C@H]1C=N2`: the growth is 90.3% in the test with RPMI-8226 leukemia; 209% in the test on OVCAR-8 ovarian; 111% with OVCAR-5 ovarian; 112% in the test with OVCAR-4 ovarian; 108% in the test on SK-OV-3 ovarian; -18.9% (active) in the test with IGROV1 ovarian. In addition, the growth with OVCAR-3 ovarian is 105%; in the test with HS 578T breast, -24.2% (active); in the test on NCI/ADR-RES ovarian it was 110%; in the test with T-47D breast it was 85.4%; in the test with BT-549 breast, 115%; with MDA-MB-435 melanoma, 108%. In addition, the growth in the test with SW-620 colon is 110%; in the test on MCF7 breast, 98.8%; with HCT-116 colon, 101%; in the test with KM12 colon, 129%.

Consider `CCC(C)NCC(=O)O` (centres undefined), for which the growth was 90.1% in the test with RPMI-8226 leukemia; 110% in the test with OVCAR-8 ovarian; 96% in the test on OVCAR-5 ovarian; 105% in the test with OVCAR-4 ovarian; 106% in the test on SK-OV-3 ovarian; 110% in the test with IGROV1 ovarian. The growth in the test with OVCAR-3 ovarian is 111%; in the test with NCI/ADR-RES ovarian, 110%; with T-47D breast, 86.3%; with BT-549 breast, 110%; in the test with MDA-MB-435 melanoma, 101%; with SW-620 colon, 105%. Moreover, the growth in the test with MCF7 breast was 103%; with HCT-116 colon it was 99.9%; in the test on HCC-2998 colon it was 101%; in the test on KM12 colon, 105%.

Regarding `CCC(=O)Nc1ccccc1C#C/C=C\C#Cc1ccccc1SC`, the growth is 20.1% in the test on RPMI-8226 leukemia; 144% in the test on OVCAR-8 ovarian; 69.1% in the test with OVCAR-5 ovarian; 74.6% with OVCAR-4 ovarian; 78.1% with SK-OV-3 ovarian; -49.3% (active) in the test on IGROV1 ovarian. The growth with OVCAR-3 ovarian was 65%; in the test with HS 578T breast it was -34.3% (active); with NCI/ADR-RES ovarian, 49.9%; in the test with T-47D breast, 57.2%; in the test on BT-549 breast, 71.6%; in the test on MDA-MB-435 melanoma, -16.5% (active). Also, the growth in the test on SW-620 colon is 35.3%; in the test with MCF7 breast, 62.2%; in the test on HCT-116 colon, 41.6%; in the test on KM12 colon it was 43.5%.

In the case of `COc1cc(/C=C2\CCCC3=C2NC(C)=NC3c2cc(OC)c(OC)c(OC)c2)cc(OC)c1OC` (centres undefined), the growth in the test with RPMI-8226 leukemia was -15.1% (active); in the test with OVCAR-8 ovarian, 5.87% (active); with OVCAR-5 ovarian, 10.8%; in the test on OVCAR-4 ovarian it was 42.2%; in the test on SK-OV-3 ovarian it was 43.9%; in the test on IGROV1 ovarian it was 30.7%. The growth with OVCAR-3 ovarian was 28%; in the test with HS 578T breast, 48.6%; in the test on NCI/ADR-RES ovarian, 14.5%; in the test with T-47D breast it was 79.2%; in the test on MDA-MB-435 melanoma it was 5.2% (active); in the test on SW-620 colon, -8.03% (active). Besides, the growth in the test with MCF7 breast was 23%; in the test with HCT-116 colon it was -78.2% (active); with HCC-2998 colon it was 11.9%; with KM12 colon it was 2.95% (active).

As to `COC1=CC(c2ccc[nH]2)=N/C1=C\c1[nH]c(C)c(C(=O)CCCCC(=O)Oc2ccc3c(c2)CCC2C3CC[C@]3(C)[C@@H](O)CC[C@@H]23)c1C` (some centres undefined), the growth was 45% in the test with RPMI-8226 leukemia; 70.8% in the test on OVCAR-8 ovarian; 65.6% with OVCAR-5 ovarian; 48.6% in the test on OVCAR-4 ovarian; 90% in the test on SK-OV-3 ovarian; 70.7% with IGROV1 ovarian. In addition, the growth with HS 578T breast was 54.3%; in the test on NCI/ADR-RES ovarian it was 82.4%; in the test with T-47D breast it was 5.62% (active); in the test on MDA-MB-435 melanoma it was 51.2%; in the test on SW-620 colon it was 37.4%; in the test with MCF7 breast, 27.2%. Further, the growth is 20.9% in the test on HCT-116 colon, 83.1% in the test on HCC-2998 colon and 29.4% in the test with KM12 colon.

Take `CC1Cc2c(N(C)C)ncnc2N(C)c2ccc(Cl)cc21` (centres undefined): the growth in the test on RPMI-8226 leukemia is 31.3%; with OVCAR-8 ovarian it was 45.9%; in the test with OVCAR-5 ovarian, 73.8%; in the test with OVCAR-4 ovarian, 49.7%; in the test with SK-OV-3 ovarian it was 46.3%; in the test on OVCAR-3 ovarian, 5.13% (active). For the same molecule, the growth in the test on HS 578T breast was -1.26% (active); in the test with NCI/ADR-RES ovarian, 25.9%; in the test on T-47D breast it was 37.1%; in the test with BT-549 breast it was 24.6%; with MDA-MB-435 melanoma it was -32.2% (active); in the test on SW-620 colon it was 17.9%. Moreover, the growth in the test on MCF7 breast is 15.2%; in the test on HCT-116 colon it was 16.9%; in the test with HCC-2998 colon it was 50.1%; with KM12 colon, 23.6%.

As to `COc1ccc(/C=C/C(=O)c2ccc(NC(=O)CN3CCN(c4cc5c(cc4F)c(=O)c(C(=O)O)cn5C4CC4)CC3)cc2)cc1`, the growth in the test with RPMI-8226 leukemia is 92.6%; with OVCAR-8 ovarian, 99%; with OVCAR-5 ovarian, 105%; with OVCAR-4 ovarian, 101%; with SK-OV-3 ovarian, 114%; in the test on IGROV1 ovarian, 115%. For the same molecule, the growth in the test on OVCAR-3 ovarian was 118%; with HS 578T breast, 94.8%; in the test with NCI/ADR-RES ovarian, 107%; with T-47D breast, 98.7%; with MDA-MB-435 melanoma, 98.6%; with SW-620 colon it was 113%. For the same molecule, the growth was 91.9% in the test with MCF7 breast, 25.1% with HCT-116 colon, 100% in the test with HCC-2998 colon and 106% in the test with KM12 colon.

In the case of `Cc1cc(C(=O)O)c(N)c(C)n1`, the growth in the test with RPMI-8226 leukemia was 103%; in the test with OVCAR-8 ovarian it was 112%; in the test with OVCAR-5 ovarian, 111%; in the test with OVCAR-4 ovarian, 102%; in the test with SK-OV-3 ovarian it was 129%; in the test on OVCAR-3 ovarian, 110%. For the same molecule, the growth in the test on HS 578T breast was 101%; in the test with NCI/ADR-RES ovarian it was 108%; with T-47D breast, 112%; in the test on BT-549 breast, 106%; in the test on MDA-MB-435 melanoma it was 107%; in the test with SW-620 colon, 106%. Further, the growth in the test on MCF7 breast is 93.6%; in the test with HCT-116 colon, 102%; in the test on HCC-2998 colon, 111%; in the test with KM12 colon, 110%.
